Measurements from PubChem BioAssay (NCI).
The panel holds about 79,000 compounds, 15% with a hit somewhere; the sample as a whole holds those more often. Active and inactive are the calls of the source. Cut-off read from the data, not from the text of the source: active = growth inhibition above about 70%; inactive = the rest.

Key:
[1] = NCI Yeast Anticancer Drug Screen. Data for the wt1 strain (AID 149);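 note: 0% = growth of vehicle-treated wt1 cultures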; conditions: S. cerevisiae wt1 strain (SPY 50644) growth inhibition, active compounds read high
Outline: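 Compounds are added to wt1 yeast cultures. Growth is then measured. Inhibition is expressed relative to vehicle-treated controls.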

[2] = NCI Yeast Anticancer Drug Screen. Data for the rad50EPP+ strain (AID 151);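 note: 0% = growth of vehicle-treated control cultures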; conditions: S. cerevisiae rad50 mutant strain, active compounds read high
Outline: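 Vehicle-normalised growth inhibition; rad50EPP+ yeast strain, altered in DNA damage repair, compound-treated.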

[3] = NCI Yeast Anticancer Drug Screen. Data for the mgt1 strain (AID 153); conditions: S. cerevisiae mgt1 mutant growth inhibition, active compounds read high
Outline: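 Vehicle-normalized growth inhibition is determined in mgt1 yeast, a strain selected for a defined alteration in DNA repair or cell cycle control.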

[4] = NCI Yeast Anticancer Drug Screen. Data for the rad50 strain (AID 155);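 note: 0% = growth of vehicle-only cultures of the same strain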; conditions: S. cerevisiae rad50 strain growth inhibition, active compounds read high
Outline: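 Inhibition values express reduced yeast growth in compound-treated cultures relative to vehicle-treated controls.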

[5] = NCI Yeast Anticancer Drug Screen. Data for the mec2-1 strain (AID 157); conditions: S. cerevisiae mec2-1 strain, active compounds read high
Outline: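 Mutant yeast (mec2-1) grown with compound; growth inhibition relative to vehicle control reported.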

[6] = NCI Yeast Anticancer Drug Screen. Data for the rad14 strain (AID 159);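 note: 0% = growth of vehicle-treated control cultures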; conditions: S. cerevisiae rad14 strain growth inhibition, active compounds read high
Outline: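 A mutant yeast strain defective in DNA damage repair is treated with compound; inhibition of its growth is scored against untreated, vehicle-exposed cultures.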

[7] = NCI Yeast Anticancer Drug Screen. Data for the sgs1 mgt1 strain (AID 161);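 note: 0% = growth of cultures given vehicle only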; conditions: S. cerevisiae sgs1 mgt1 strain, active compounds read high
Outline: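 This yeast growth screen uses a strain with defined DNA-repair lesions; compound-treated growth is compared with vehicle-treated growth.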

[8] = NCI Yeast Anticancer Drug Screen. Data for the CLN2oe strain (AID 163);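 note: 0% = growth of vehicle-only control cultures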; conditions: S. cerevisiae CLN2oe strain, active compounds read high
Outline: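 Compounds are applied to yeast harbouring a defined cell-cycle control change; reduced growth compared with vehicle-treated controls gives the value.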

[9] = NCI Yeast Anticancer Drug Screen. Data for the cln2 rad14 strain (AID 165);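 note: 0% = growth equal to vehicle treated cultures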; conditions: S. cerevisiae cln2 rad14 strain, active compounds read high
Outline: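 Readout is yeast growth inhibition versus vehicle-treated controls, using a strain with cln2 and rad14 alterations exposed to compound.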

[10] = NCI Yeast Anticancer Drug Screen. Data for the bub3 strain (AID 167); conditions: S. cerevisiae bub3 mutant strain, active compounds read high
Outline: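 Steps: expose the mutant yeast strain to compound; grow alongside vehicle-treated cultures; measure growth; express inhibition against the vehicle cultures.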

[11] = NCI Yeast Anticancer Drug Screen. Data for the wt2 strain (AID 169);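 note: 0% = growth of vehicle-treated yeast cultures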; conditions: S. cerevisiae wt2 strain growth inhibition, active compounds read high
Outline: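 Against vehicle-treated controls, the growth of yeast exposed to each compound was compared, and the inhibition was recorded.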

[12] = NCI Yeast Anticancer Drug Screen. Data for the mlh1 strain (AID 171);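 note: 0% = growth of vehicle-treated control cultures of the same strain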; conditions: S. cerevisiae mlh1 strain growth inhibition, active compounds read high
Outline: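 Measured: yeast growth. Reference: vehicle-treated controls. Organism: strain with a defined alteration affecting DNA damage repair or cell cycle control, treated with compound.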

[13] = NCI Yeast Anticancer Drug Screen. Data for the sgs1 strain (AID 173);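 note: 0% = growth of vehicle-only control cultures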; conditions: S. cerevisiae sgs1 mutant, active compounds read high
Outline: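 Each compound was added to cultures of the altered yeast strain. Growth was recorded, and inhibition was derived by comparison with vehicle controls.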

[14] = NCI Yeast Anticancer Drug Screen. Data for the mlh1 rad18 strain (AID 175); conditions: S. cerevisiae mlh1 rad18 strain growth inhibition, active compounds read high
Outline: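 Genetically defined yeast (DNA repair-deficient) exposed to compounds; growth inhibition determined relative to vehicle.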

[15] = NCI Yeast Anticancer Drug Screen. Data for the rad18 strain (AID 177); conditions: S. cerevisiae rad18 mutant growth inhibition, active compounds read high
Outline: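 Vehicle-treated cultures served as the baseline for scoring compound-induced growth inhibition in DNA-repair-mutant yeast.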

[16] = at 5.0 µM (retest, dose inferred, filed as 0.5)
[17] = at 50.0 µM (retest, dose inferred, filed as 5.0)

Measured: growth inhibition

[N-]=[N+]=NC1=C(c2ccccn2)C(=O)c2cccc3cccc1c23
active: [2]; at 33.0 µM 74% | [2]; at 100.0 µM 93% | [4]; [17] 71% | [4]; at 100.0 µM 71% | [7]; at 50.0 µM 71.4% | [8]; at 100.0 µM 74% | [15]; at 100.0 µM 85%
inactive: [1]; at 1.2 µM 2% | [1]; at 3.7 µM 4% | [1]; at 11.0 µM 5% | [1]; at 33.0 µM 14% | [1]; at 100.0 µM 34% | [2]; at 1.2 µM 9% | [2]; at 3.7 µM 16% | [2]; at 11.0 µM 31% | [3]; at 1.2 µM -3% | [3]; at 3.7 µM -1% | [3]; at 11.0 µM 19% | [3]; at 33.0 µM 10% | [3]; at 100.0 µM 41% | [4]; at 1.2 µM 2% | [4]; at 3.7 µM 3% | [4]; [16] 7% | [4]; at 11.0 µM 5% | [4]; at 33.0 µM 53% | [4]; at 50.0 µM 67.2% | [5]; at 1.2 µM 5% | [5]; at 3.7 µM 7% | [5]; [16] -5% | [5]; at 11.0 µM 14% | [5]; at 33.0 µM 37% | [5]; [17] 40% | [5]; at 50.0 µM 63.8% | [5]; at 100.0 µM 61% | [6]; at 1.2 µM 2% | [6]; at 3.7 µM 5% | [6]; at 11.0 µM 11% | [6]; at 33.0 µM 26% | [6]; at 100.0 µM 63% | [7]; [16] -7% | [7]; [17] 28% | [8]; at 1.2 µM -3% | [8]; at 3.7 µM 1% | [8]; at 11.0 µM 5% | [8]; at 33.0 µM 35% | [9]; [16] 38% | [9]; [17] 31% | [9]; at 50.0 µM 67% | [10]; at 1.2 µM -1% | [10]; at 3.7 µM 4% | [10]; [16] -11% | [10]; at 11.0 µM 18% | [10]; at 33.0 µM 24% | [10]; [17] 59% | [10]; at 50.0 µM 69.6% | [10]; at 100.0 µM 61% | [11]; at 1.2 µM -1% | [11]; at 3.7 µM -1% | [11]; at 11.0 µM 5% | [11]; at 33.0 µM 26% | [11]; at 100.0 µM 63% | [12]; at 1.2 µM 4% | [12]; at 3.7 µM -2% | [12]; at 11.0 µM 7% | [12]; at 33.0 µM 19% | [12]; at 100.0 µM 42% | [13]; at 1.2 µM -2% | [13]; at 3.7 µM 1% | [13]; at 11.0 µM 6% | [13]; at 33.0 µM 37% | [13]; at 100.0 µM 67% | [14]; [16] 4% | [14]; [17] 52% | [14]; at 50.0 µM 59% | [15]; at 1.2 µM 0% | [15]; at 3.7 µM 6% | [15]; at 11.0 µM 12% | [15]; at 33.0 µM 58%

CC(C)=CC(=O)O[C@@H]1CC(C)(C)CC2C3=CCC4[C@]56CC[C@](O)(OC5)C(C)(C)C6CC[C@@]4(C)C3(C)CC[C@]21C(=O)O (stereo partly drawn)
active: [1]; at 11.0 µM 85% | [1]; at 33.0 µM 93% | [1]; at 100.0 µM 92% | [3]; at 33.0 µM 89% | [3]; at 100.0 µM 91% | [4]; at 11.0 µM 75% | [4]; at 33.0 µM 94% | [4]; [17] 88% | [4]; at 50.0 µM 82.3% | [4]; at 100.0 µM 90% | [5]; at 33.0 µM 88% | [5]; [17] 87% | [5]; at 50.0 µM 83.2% | [5]; at 100.0 µM 89% | [6]; at 33.0 µM 78% | [6]; at 100.0 µM 84% | [7]; [17] 89% | [7]; at 50.0 µM 85.2% | [8]; at 11.0 µM 85% | [8]; at 33.0 µM 95% | [8]; at 100.0 µM 93% | [9]; [17] 92% | [9]; at 50.0 µM 79.3% | [10]; at 11.0 µM 81% | [10]; at 33.0 µM 92% | [10]; [17] 91% | [10]; at 50.0 µM 81.3% | [10]; at 100.0 µM 92% | [11]; at 33.0 µM 91% | [11]; at 100.0 µM 94% | [12]; at 33.0 µM 87% | [12]; at 100.0 µM 90% | [15]; at 33.0 µM 95% | [15]; at 100.0 µM 94%
inactive: [1]; at 1.2 µM -23% | [1]; at 3.7 µM 44% | [2]; at 1.2 µM -9% | [2]; at 3.7 µM -1% | [2]; at 11.0 µM 7% | [2]; at 33.0 µM 14% | [2]; at 100.0 µM 6% | [3]; at 1.2 µM -15% | [3]; at 3.7 µM 11% | [3]; at 11.0 µM 57% | [4]; at 1.2 µM 1% | [4]; at 3.7 µM 36% | [4]; [16] 10% | [5]; at 1.2 µM -8% | [5]; at 3.7 µM 31% | [5]; [16] 27% | [5]; at 11.0 µM 69% | [6]; at 1.2 µM -15% | [6]; at 3.7 µM 2% | [6]; at 11.0 µM 44% | [7]; [16] 11% | [8]; at 1.2 µM -5% | [8]; at 3.7 µM 54% | [9]; [16] 33% | [10]; at 1.2 µM -18% | [10]; at 3.7 µM 27% | [10]; [16] 25% | [11]; at 1.2 µM -11% | [11]; at 3.7 µM 18% | [11]; at 11.0 µM 61% | [12]; at 1.2 µM -13% | [12]; at 3.7 µM 21% | [12]; at 11.0 µM 58% | [15]; at 1.2 µM 9% | [15]; at 3.7 µM 42% | [15]; at 11.0 µM 36%
